# This is a sample that favours compounds with a hit; in the whole collection about 1.6% have one here.
# KCNQ2 block: inhibitors of rat KCNQ2 potassium channel. B-score at 10 µM. CHO-K1 KCNQ2, FluxOR thallium flux, 20 min; active compounds read low. 1.1% of 310,000 active. O88943;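 active means fluorescence ratio B-score at most minus 3 library SDs, with starting brightness B-score within 2 library SDs, cut at about -5.5 in these data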
# Target sequence (O88943 whole entry, looked up): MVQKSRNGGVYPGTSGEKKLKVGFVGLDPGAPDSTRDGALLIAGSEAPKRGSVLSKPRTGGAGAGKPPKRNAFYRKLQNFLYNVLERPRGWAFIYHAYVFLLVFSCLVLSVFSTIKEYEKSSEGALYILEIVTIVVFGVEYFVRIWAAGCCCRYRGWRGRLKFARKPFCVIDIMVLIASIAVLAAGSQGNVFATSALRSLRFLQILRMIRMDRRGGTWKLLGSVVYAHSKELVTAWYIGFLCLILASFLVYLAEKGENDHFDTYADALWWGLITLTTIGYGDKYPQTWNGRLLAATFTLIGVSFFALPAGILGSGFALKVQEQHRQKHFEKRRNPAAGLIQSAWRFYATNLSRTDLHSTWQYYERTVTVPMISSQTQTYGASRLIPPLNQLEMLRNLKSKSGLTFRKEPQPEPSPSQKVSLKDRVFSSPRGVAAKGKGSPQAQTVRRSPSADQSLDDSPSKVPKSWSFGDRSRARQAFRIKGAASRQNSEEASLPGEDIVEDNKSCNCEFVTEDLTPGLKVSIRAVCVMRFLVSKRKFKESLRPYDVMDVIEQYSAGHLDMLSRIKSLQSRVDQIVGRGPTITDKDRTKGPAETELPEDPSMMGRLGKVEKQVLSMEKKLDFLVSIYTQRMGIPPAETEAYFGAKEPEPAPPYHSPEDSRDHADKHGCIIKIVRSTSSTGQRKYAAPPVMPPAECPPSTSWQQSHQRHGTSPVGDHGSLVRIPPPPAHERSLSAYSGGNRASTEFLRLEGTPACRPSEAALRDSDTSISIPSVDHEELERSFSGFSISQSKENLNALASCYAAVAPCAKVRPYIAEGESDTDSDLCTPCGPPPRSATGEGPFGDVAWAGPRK
# KCNQ2 enhance: KCNQ2 (rat) channel potentiation; O88943; CHO-K1 KCNQ2, FluxOR thallium flux fluorescence; active compounds read high; B-score at 10 µM; 0.54% of 310,000 active;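 active means fluorescence ratio B-score at least 3 SD of library B-scores, with initial fluorescence B-score within 3 of them, cut at about 5.3 in these data; same plate scores as AID 2156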;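 further: B-score of peak minus minimum over baseline fluorescence ratio after K+ and Tl+ stimulus; positive B-score means potentiation of KCNQ2 with more thallium influx and brighter signal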
# Kir21 confirm: confirmation of mouse Kir2.1 potassium channel inhibitors. shares compounds with KCNQ2 enhance. Kir2.1-expressing cells, FluxOR thallium flux fluorescence; active compounds read low. Tl flux remaining, % of negative control (active compounds read low), % at 10 µM. 41% of 2,300 active. AID 2032;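 active means Primary-screen hit whose thallium flux fell at least 3 control SD below untreated wells in both duplicates, with normal baseline fluorescence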;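 further: 0% = blank wells without stimulus and 100% = stimulated no-compound controls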
# HEK293 Tl flux: counter-screen for Kir2.1 inhibitors: effect in parental HEK293 cells | 19% of 2,300 active | FluxOR signal as % of negative control (100 = no effect), % at 10 µM | FluxOR thallium flux fluorescence; 0% = unstimulated blank wells | shares compounds with KCNQ2 enhance;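 active means dye signal at least 3 control SD above or below untreated wells in both duplicates, raw fluorescence within 3, either direction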;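 further: percent is based on the flux ratio of peak minus minimum fluorescence over baseline F0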
# CHO-K1 Tl ctr: counter-screen for KCNQ2 potentiators: effect in parental CHO-K1 cells; shares compounds with KCNQ2 enhance; FluxOR thallium flux fluorescence; zero = vehicle mean+3SD, 100% = vehicle-minus-blank window; activity increase over 3SD of controls, % at 10 µM; 43% of 1,200 active; AID 2282;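 active means signal rise of at least 3 SD above the untreated control mean, in both duplicate wells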;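 further: counter screen of KCNQ2 potentiator hits so any rise reflects channel-independent effects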
# KCNQ1 sel pot: tests whether KCNQ2 potentiators also act on human KCNQ1. activation over 3SD threshold, % at 10 µM. CHO KCNQ1 stable, FluxOR thallium flux fluorescence; beyond 3SD, as % of vehicle-control signal. shares compounds with KCNQ2 enhance. 28% of 1,200 active. AID 2283;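 active means fluorescence ratio rise of at least 3 SD of vehicle wells above their mean, in both replicate wells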;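 further: 0% = vehicle mean plus 3 SD and 100% = vehicle minus unstimulated blank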
# KCNQ2 pot confirm: confirmation of rat KCNQ2 potassium channel potentiators; AID 2287; CHO-KCNQ2 cells, FluxOR thallium flux fluorescence; potentiation, less the hit threshold, % at 10 µM; 68% of 1,200 active; shares compounds with KCNQ2 enhance;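 active means fluorescence ratio rising 3 SD or more over the vehicle control mean in both replicates, plus primary screen hit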;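 further: peak minus minimum thallium fluorescence divided by baseline after K/Tl stimulus; 0% = vehicle mean plus 3 SD and 100% = vehicle minus unstimulated blank difference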
# Kir21 spec: mouse Kir2.1 off-target activity of KCNQ2 potentiators. shares compounds with KCNQ2 enhance. HEK293 Kir2.1, FluxOR thallium flux fluorescence. activity over 3SD threshold, % at 10 µM. 2% of 1,200 active;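 active means fluorescence ratio rise of at least 3 SD above the vehicle-control mean, seen in both replicates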;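 further: 0% = vehicle mean plus 3 SD and 100% = vehicle minus no-stimulus blank window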
# KCNQ2 W236L pot: KCNQ2 potentiators acting on retigabine-insensitive rat KCNQ2 W236L mutant. shares compounds with KCNQ2 enhance. CHO KCNQ2-W236L, automated patch clamp current. 10% of 940 active. current increase over 3SD of negative controls (%), active compounds read high, % at 25 µM;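 active means current increase at least 3 SD of the untreated controls above them in both duplicate recordings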
# Numbers without * were called inactive; i = inactive; . = not tested or not shown.
SMILES,KCNQ2 block,KCNQ2 enhance,Kir21 confirm,HEK293 Tl flux,others
CCOCc1cn(CC(=O)c2ccc(Cl)cc2)c(C)nc1=N,i,1.8,.,.,
O=C(CSc1nc(-c2ccco2)cc(C(F)(F)F)n1)N1CCN(Cc2ccccc2)CC1,i,23*,i,i,CHO-K1 Tl ctr=81*;KCNQ1 sel pot=-3;KCNQ2 pot confirm=42*;Kir21 spec=-47;KCNQ2 W236L pot=i
Cn1c(=O)c(C(=O)NCc2ccccc2Cl)c(O)c2ccccc21,i,.,.,.,
COc1cccc(C(=O)NC(C)c2cccc3ccccc23)c1OC (centres undefined),i,.,.,.,
O=C(NCCC(=O)N1CCc2ccccc21)c1ccccc1Cl,i,.,.,.,
CCCc1nc(SCC(=O)N2CCC(C)CC2)c2c(=O)n(C)c(=O)n(C)c2n1,i,25*,i,i,CHO-K1 Tl ctr=-8;KCNQ1 sel pot=-18;KCNQ2 pot confirm=141*;Kir21 spec=-39;KCNQ2 W236L pot=i
COc1ccccc1CNS(=O)(=O)c1ccc2c(c1)NC(=O)CO2,i,.,.,.,
COc1ccc(C)cc1N(CC(=O)N1CCCCCC1)S(=O)(=O)c1ccc(C)cc1,i,.,.,.,
CCN(c1nc(C)cc(OC)n1)S(=O)(=O)c1ccccc1,i,.,56%*,74%*,
O=C(CSc1n[nH]c(=O)[nH]c1=O)N/N=C/c1ccccc1O,i,0.06,.,.,
CCCCn1c(N)c(N(CCOC)C(=O)c2ccc(C)c(S(=O)(=O)N3CCCCC3)c2)c(=O)[nH]c1=O,i,.,.,.,
CN(C)CCC(=O)c1ccc(F)cc1,i,.,.,.,
Cn1c(=O)c2c(SCC(=O)c3ccccc3)nc(C3CC3)nc2n(C)c1=O,i,5.4*,i,i,CHO-K1 Tl ctr=84*;KCNQ1 sel pot=-14;KCNQ2 pot confirm=2.4*;Kir21 spec=-24;KCNQ2 W236L pot=i
CN(CC(=O)NCc1cccnc1)S(=O)(=O)c1ccc(F)cc1,i,0.76,.,.,
CCOC(=O)c1csc(N/N=C2\CCCc3ccccc32)n1,i,5.5*,i,i,CHO-K1 Tl ctr=22*;KCNQ1 sel pot=-13;KCNQ2 pot confirm=-10;Kir21 spec=-43;KCNQ2 W236L pot=i
Cc1ccc(C(=O)NC2(O)C(=O)c3ccccc3C2=O)cc1C,i,5.7*,i,i,CHO-K1 Tl ctr=-25;KCNQ1 sel pot=-13;KCNQ2 pot confirm=-6;Kir21 spec=-36;KCNQ2 W236L pot=22%*
O=C(N1CCN(c2ccccc2)CC1)C12CC3CC(CC(C3)C1)C2,i,.,.,.,
CC(=O)Nc1ccc(NCN2C(=O)C3C4CCC(C4)C3C2=O)cc1 (centres undefined),i,1.2,.,.,
CCOC(=O)Cn1c(=N)n(CCOc2ccc(OC)cc2)c2ccccc21,i,.,.,.,
Nc1nc(C2CC2)c(Sc2sc(N)nc2C2CC2)s1,i,.,74%*,i,
O=C(/C=C/c1cccc(F)c1)NC1CCN(Cc2ccccc2)CC1,i,0.69,.,.,
CCOc1ccc2[nH]c(SCC(=O)OC)c([N+](=O)[O-])c2c1,i,.,.,.,
COc1ccc(Cl)c(N2CCN(CCCNC(=O)Nc3ccc(C)cc3)CC2)c1,i,.,70%*,i,
COC(=O)/C=C1\OC(c2ccccc2)=CC1=O,-13*,-13,54%*,66%*,
Clc1ccccc1OCc1nnc(-c2ccccc2Br)o1,i,.,.,.,
SMILES,KCNQ2 block,KCNQ2 enhance,Kir21 confirm,HEK293 Tl flux,others
O=C(NC(=S)N1CCc2ccccc21)c1ccc(Br)o1,i,9.8*,i,399%*,CHO-K1 Tl ctr=-9;KCNQ1 sel pot=48*;KCNQ2 pot confirm=75*;Kir21 spec=-15;KCNQ2 W236L pot=i
Nc1ccc(S(=O)(=O)c2ccccc2)nc1,i,.,.,.,
O=C(Nc1c[nH]c(=O)[nH]c1=O)c1cc([N+](=O)[O-])cc([N+](=O)[O-])c1,i,.,.,.,
O=C(CC1CC2CCC1C2)NCCc1ccc(Cl)cc1 (centres undefined),i,5.9*,.,.,CHO-K1 Tl ctr=0;KCNQ1 sel pot=-17;KCNQ2 pot confirm=0.8*;Kir21 spec=-75;KCNQ2 W236L pot=i
CCOC(=O)N1CCC(N(CCCOC)C(=O)Nc2cccc(OC)c2)CC1,i,.,.,.,
CC(C)(C)SCCNC(=O)Nc1ccccc1,i,0.01,.,.,
COc1ccccc1NC(=O)CN1CC(=O)Nc2ccccc21,i,0.71,.,.,
O=C1CSC(c2ccc(Cl)cc2)N1C1CCCCC1 (centres undefined),i,.,64%*,i,
CCOc1cccc(/C=N/Nc2nc(N3CCCC3)nc(N3CCCC3)n2)c1O,i,1.3,.,.,
Oc1ccccc1C1=NN(c2ccccc2)C(c2ccc(F)cc2)C1 (centres undefined),i,2.9,.,.,
O=C(CN1C(=O)c2ccccc2C1=O)Nc1ccc(Cl)cn1,i,0.84,.,.,
Cc1cc(C)nc(/N=C(\N)Nc2ccc(C(C)C)cc2)n1,i,5.5*,i,i,CHO-K1 Tl ctr=100*;KCNQ1 sel pot=-15;KCNQ2 pot confirm=-17;Kir21 spec=-42
O=C1CSC(c2ccccc2F)N1CCN1CCCCC1 (centres undefined),i,0.16,.,.,
Cc1ccnc(OC(C(=O)O)C(OCc2ccccc2)(c2ccc(F)cc2)c2ccc(F)cc2)n1 (centres undefined),i,.,.,.,
COC(=O)C1=C(C)N(Cc2ccccc2)C(=NCCc2ccccn2)N[C@H]1c1cccc(F)c1,i,0.46,40%*,i,
CCOC(=O)c1c(C)[nH]c(C2=NNC(=Nc3cccc(Cl)c3)SC2)c1C,i,.,.,.,
COc1ccc2c(c1)CCCN2C(N)=O,i,.,.,.,
CCC(C)c1ccccc1NC(=S)NC(=O)c1ccco1 (centres undefined),i,12*,i,383%*,CHO-K1 Tl ctr=-7;KCNQ1 sel pot=68*;KCNQ2 pot confirm=48*;Kir21 spec=-16;KCNQ2 W236L pot=i
CC12CCC(=O)N1C(C(=O)Nc1ccc(Br)cc1Cl)CS2 (centres undefined),i,0.41,.,.,
CCCCc1ccc(NC(=O)CSc2nc(=O)n3cc(C)ccc3n2)cc1,i,.,.,.,
CCOC(=O)C1CCCc2c1[nH]c1c(C(N)=O)cccc21 (centres undefined),i,9.7*,i,i,CHO-K1 Tl ctr=3.7*;KCNQ1 sel pot=-15;KCNQ2 pot confirm=34*;Kir21 spec=-48;KCNQ2 W236L pot=i
Cc1ccc(O)c(/C=N/NC(=O)Cc2ccc(Cl)cc2)c1,i,5.3*,i,i,CHO-K1 Tl ctr=-7;KCNQ1 sel pot=43*;KCNQ2 pot confirm=-5;Kir21 spec=-21
COc1ccc(N(C(=O)c2ccc(S(=O)(=O)N3CCCC3)cc2)C2C=CS(=O)(=O)C2)cc1 (centres undefined),i,.,.,.,
O=S(=O)(NCc1csc(-c2cccs2)n1)c1cccs1,i,.,.,.,
COc1ccc(Cl)cc1C(=O)Nc1ccccc1N1CCN(C)CC1,i,.,.,.,
